Compounds without any hit were thinned out: in the full panel of roughly 79,000, 15% have a hit. Active and inactive are the calls of the source. No stated cut-off is given here; in the data, active means growth inhibition above about 70%; inactive means the rest. Where a SMILES comes first, the peptide text is derived from it. The star is where a group is joined. Cbz = O=C(OCc1ccccc1)*; Boc = CC(C)(C)OC(=O)*; OSu = O=C1CCC(=O)N1O*; Bn = c1ccc(C*)cc1
Legend:
[1] = NCI Yeast Anticancer Drug Screen. Data for the rad50 strain (AID 155);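 further: 0% = growth of vehicle-only cultures of the same strain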; settings: S. cerevisiae rad50 strain growth inhibition; at 50.0 µM; hits give high values
Method in brief: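 Cells are treated with compound, grown, and their growth is then scored against vehicle-only cultures of the same repair-deficient yeast strain.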

[2] = NCI Yeast Anticancer Drug Screen. Data for the mec2-1 strain (AID 157); settings: S. cerevisiae mec2-1 strain, at 50.0 µM, hits give high values
Method in brief: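 Growth inhibition is read against vehicle-treated controls after compound exposure of the mec2-1 yeast strain, which is defective in DNA damage repair or cell cycle control.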

[3] = NCI Yeast Anticancer Drug Screen. Data for the sgs1 mgt1 strain (AID 161);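 further: 0% = growth of cultures given vehicle only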; settings: S. cerevisiae sgs1 mgt1 strain, at 50.0 µM, hits give high values
Method in brief: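 This yeast growth screen uses a strain with defined DNA-repair lesions; compound-treated growth is compared with vehicle-treated growth.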

[4] = NCI Yeast Anticancer Drug Screen. Data for the cln2 rad14 strain (AID 165);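 further: 0% = growth equal to vehicle treated cultures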; settings: S. cerevisiae cln2 rad14 strain, at 50.0 µM, hits give high values
Method in brief: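 Growth inhibition, relative to vehicle-treated controls, is the read-out. The test organism is a yeast strain with defined genetic alterations, cln2 rad14.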

[5] = NCI Yeast Anticancer Drug Screen. Data for the bub3 strain (AID 167); settings: S. cerevisiae bub3 mutant strain, at 50.0 µM, hits give high values
Method in brief: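 Part of a panel of yeast mutants defective in DNA damage repair or cell cycle regulation. Each strain is grown with compound, and inhibition is calculated relative to solvent-treated cultures.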

[6] = NCI Yeast Anticancer Drug Screen. Data for the mlh1 rad18 strain (AID 175); settings: S. cerevisiae mlh1 rad18 strain growth inhibition; at 50.0 µM; hits give high values
Method in brief: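 Cells of a genetically altered yeast strain, deficient in DNA damage repair, were treated with compound. Their growth was then compared with that of vehicle-treated cultures to give inhibition.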

Measured: growth inhibition

O=C(Cl)c1cccc2c([N+](=O)[O-])cccc12
inactive: [1] -4.45% | [2] 2.95% | [3] -2.35% | [4] -44% | [5] -1.4% | [6] 11.8%

NC(Cc1ccc(F)cc1)(C(=O)O)c1ccccc1 (stereo unspecified)
inactive: [1] 5.2% | [2] 28.5% | [3] 8.55% | [4] -23.4% | [5] 5.85% | [6] 28.8%

CC(C)(C)OC(=O)NC(Cc1ccc(OCc2ccccc2)cc1)C(=O)NC(CCCCNC(=O)OCc1ccccc1)C(=O)NC(CCCCNC(=O)OCc1ccccc1)C(=O)ON1C(=O)CCC1=O (stereo unspecified) (Boc-Tyr(Bn)-Lys(Cbz)-Lys(Cbz)-OSu; configuration not given here)
inactive: [1] -1.85% | [2] 2.95% | [3] 6.6% | [4] 6.15% | [5] 8.6% | [6] 16.5%

C1=C/CCC2OC2CC/C=C/CC/1 (stereo unspecified)
inactive: [1] -9.8% | [2] -55.2% | [3] -24.8% | [4] 11.8% | [5] -29.2% | [6] -4.2%

COCCCNC(=O)C1C(=O)N(CCCOC)C(=O)/C1=N\N (stereo unspecified)
inactive: [1] 5.15% | [2] 21.1% | [3] 12.1% | [4] -9.3% | [5] -2.25% | [6] 17.1%

N#CC12CCC(O)C(CC1)C2=O (stereo unspecified)
inactive: [1] 20.2% | [2] 0.85% | [3] 10.1% | [4] 15.2% | [5] -4.25% | [6] 20.6%

CN(C)CC1(Cc2ccccc2)CCC(Cc2ccccc2)C1=O (stereo unspecified)
inactive: [2] 63.4% | [4] 54% | [5] 45.6%
active: [1] 85.5% | [3] 85.3% | [6] 86.3%

CN(CCSSCCN(C)/N=C/c1ccccc1)/N=C/c1ccccc1
inactive: [1] -30.6% | [2] -10% | [3] -26.7% | [4] -27.6% | [5] -10.7% | [6] -17.1%

CCCCCC(=O)OCC[N+](C)(C)C
inactive: [1] -29.8% | [2] -29.9% | [3] -6.95% | [4] 4.85% | [5] -25.2% | [6] -13.2%

CN1C(=O)OC2C3NC(=O)OC3C(O)C(O)C21 (stereo unspecified)
inactive: [1] -7.85% | [2] -12.3% | [3] -6.3% | [4] -1.15% | [5] -6.15% | [6] -8.95%

O=C(O)c1cc2ccccc2c2cc3ccccc3cc12
active: [6] 70.8%
inactive: [1] 28.6% | [2] 39% | [3] 26.6% | [4] 57.3% | [5] 33.2%

CC(C)(c1cccs1)c1cscc1C(=O)O
inactive: [1] -0.85% | [2] -6.8% | [3] -13.3% | [4] -28.8% | [5] -9.35% | [6] 16.7%

CC(=O)CC(=O)Nc1ccccc1C(C)C
inactive: [1] 12.9% | [2] 8.1% | [3] 16.1% | [4] 7.4% | [5] -7.85% | [6] -1.7%

c1ccc2c(C3=NCCO3)cccc2c1
inactive: [1] 11.7% | [2] 9.7% | [3] 8.3% | [4] -34.6% | [5] 4% | [6] 11.8%

O=C1c2ccccc2C(=O)N1C[P+](c1ccccc1)(c1ccccc1)c1ccccc1
inactive: [1] 41.9% | [2] 28.8% | [3] 32.4% | [4] 16.2% | [5] 2.25% | [6] 12.4%

COC(=O)CCC(N)C(=O)NC(Cc1ccccc1)C(=O)NC(C)C(=O)NC1C(O)OC(CO)C(O)C1O (stereo unspecified)
inactive: [1] 3.95% | [2] 15.8% | [3] 4.75% | [4] -0.65% | [5] -7.6% | [6] -5.6%

O=C1CC2CC1C1C(=O)OC(=O)C21 (stereo unspecified)
inactive: [1] -6.8% | [2] 5.95% | [3] -6.7% | [4] -1.6% | [5] -6.9% | [6] -8.6%

Cc1ccc(S(=O)(=O)Nn2c(O)c(C#N)c(-c3ccc([N+](=O)[O-])cc3)c(C#N)c2=O)cc1
inactive: [1] 4.8% | [2] 6.9% | [3] -7.9% | [4] 15.6% | [5] -13.2% | [6] -8.8%

O=C(Nc1ccccc1)c1ccccc1Cl
inactive: [1] 24.5% | [2] -0.15% | [3] 0.35% | [4] 2.8% | [5] -3.05% | [6] 12.3%

C/C=C/c1cc(C)cc(C)c1OC(C)CC (stereo unspecified)
inactive: [1] -2.45% | [2] -9.75% | [3] 11.4% | [4] -34.5% | [5] -17.9% | [6] 10.1%

Oc1ccccc1-n1nc2ccc3nonc3c2n1
inactive: [1] -16.8% | [2] -61.1% | [3] -38.9% | [4] -35.9% | [5] -1% | [6] -40.5%

O=C1OCc2nc3c(c(-c4ccccc4C(F)(F)F)c21)C(=O)OC3
inactive: [1] -40.1% | [2] -66.6% | [3] -59.3% | [4] -0.85% | [5] -35.4% | [6] -39%

CCOC(=O)c1ccc(Nc2cnc3ccc(C(F)(F)F)cc3n2)cc1
inactive: [1] 14.4% | [2] -2.35% | [3] 24.9% | [4] 14.9% | [5] 30.9% | [6] -32.8%

C=CCOC(=O)c1ccccc1O
inactive: [1] 12.9% | [2] -12.1% | [3] -13.3% | [4] -0.9% | [5] -21.2% | [6] 12.8%

CC(=O)C1CC=C(C)CC1 (stereo unspecified)
inactive: [1] -6.8% | [2] -9.55% | [3] 15.8% | [4] 14.6% | [5] -2.85% | [6] 2.6%

CCOC(=O)/C(F)=C/c1cccc(C#N)c1
inactive: [1] 41.6% | [2] -3.35% | [3] 8.1% | [4] 24.7% | [5] 30.7% | [6] 23.9%

O=c1cc(-c2ccccc2F)[nH]c2ccc(N3CCCC3)cc12
inactive: [1] 13.6% | [2] 6.2% | [3] 25.5% | [4] 0.65% | [5] 22.3% | [6] 23.6%

CC1(C)C2CCC1(C)C1(C2)OC(CCl)CS1 (stereo unspecified)
inactive: [1] 7.4% | [2] -13.8% | [3] 14.1% | [4] 4.3% | [5] 22.4% | [6] 8.4%

COC(=O)c1cncn1C1CC1
inactive: [1] 8.25% | [2] -7.1% | [3] -3.2% | [4] -58.5% | [5] -2.95% | [6] -8.2%

CN(C)c1c([N+](=O)[O-])cc2[nH]cnc2c1[N+](=O)[O-]
inactive: [1] 21.2% | [2] 12.2% | [3] 13.3% | [4] -2.9% | [5] 19.4% | [6] 13.7%

COc1ccc(C(=O)Cc2ccc3ccccc3n2)cc1
inactive: [1] -4.75% | [2] 16.7% | [3] -6.8% | [4] -24.9% | [5] -10.8% | [6] 4.45%

O=S1(=O)OCCOS(=O)(=O)C1F
inactive: [1] -69% | [2] -4.65% | [3] -22.4% | [4] -23.2% | [5] -5.35% | [6] -16.1%

O=C(/C=C/c1ccccc1)[c-]1[c-][c-][c-][c-]1.[Fe].[c-]1[c-][c-][cH-][c-]1
inactive: [1] 10.9% | [2] 11.6% | [3] 9.05% | [4] 8.1% | [5] 13.8% | [6] 13.2%

COC(=O)Nc1cn2cc(C(=O)c3cccs3)ccc2n1
inactive: [1] -2.5% | [2] -21.5% | [3] -9.95% | [4] -10.5% | [5] -42% | [6] -53.2%

[Cl][Ge]([Cl])([c]1ccccc1)[c]1ccccc1
inactive: [1] 29.1% | [2] 20.9% | [3] 29.1% | [4] 12.8% | [5] 43% | [6] 29.1%

C(=C/c1nnc2ncccn12)/c1ccccc1
inactive: [1] -13.8% | [2] -4.85% | [3] -1.5% | [4] -15.7% | [5] 0.05% | [6] -5.4%

[N-]=[N+]=CC(=O)C1OC1c1ccc(Br)cc1 (stereo unspecified)
inactive: [1] 11.8% | [2] 15.3% | [3] 22.9% | [4] 24.4% | [5] -0.25% | [6] 33.1%

CCC(/C=C\C(C)C1CCC2C3CC=C4CC(OC)CCC4(C)C3CCC12C)C(C)C (stereo unspecified)
inactive: [1] 25.2% | [2] 5.1% | [3] -3.4% | [4] 20.6% | [5] -3.5% | [6] 9.05%

Cc1ccccc1-c1c2ccccc2cc2c1ccc1ccccc12
inactive: [1] 12% | [2] -21.7% | [3] -5.05% | [4] -20.9% | [5] 9.35% | [6] 0.35%

CNC(=O)SC1=NS(=O)(=O)c2ccc(Cl)cc2N1
inactive: [1] 18.6% | [2] 19.5% | [3] 33.4% | [4] 23.1% | [5] 17.6% | [6] 42.5%

COC(=O)/C=C(\C(=O)c1ccccc1)c1ccccc1
inactive: [1] 6.05% | [2] 4.25% | [3] -4.1% | [4] 8.95% | [5] 0.3% | [6] 11.9%

Source: PubChem BioAssay (NCI)
